Measured values published in PubChem BioAssay (EPA / NIEHS).
Records with an inconclusive call do not appear. Active and inactive are the calls of the source. How the source made its calls, unless noted: active means hit-call score of the fitted dose curve at least 0.9, where 1 is the maximum; inconclusive means response in the unintended direction; inactive means score below 0.9.

Experiments:
[1] = read-out: UDP glucuronosyltransferase (UGT1A1), UGT1A1 (gene 54658); test: LTEA_HepaRG_UGT1A1: Life Technologies and Expression Analysis (LTEA) Assay for UDP glucuronosyltransferase (UGT1A1) using HepaRG (AID 2283538; active means hit-call score of the fitted dose curve at least 0.9, where 1 is the maximum; inactive means score below 0.9); conditions: mRNA level, 48 h; actives raise or lower the signal
Outline: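 mRNA induction or loss of UGT1A1, by TaqMan qRT-PCR, in duplicate HepaRG wells after 48 h exposure to half-log dilutions topping at 100 uM; DMSO (0.5%) served as baseline.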

[2] = read-out: UDP glucuronosyltransferase (UGT1A6), UGT1A6 (gene 54578); test: LTEA_HepaRG_UGT1A6: Life Technologies and Expression Analysis (LTEA) Assay for UDP glucuronosyltransferase (UGT1A6) using HepaRG (AID 2283539; active means hit-call score of the fitted dose curve at least 0.9, where 1 is the maximum; inactive means score below 0.9); conditions: mRNA level, 48 h; actives raise or lower the signal
Outline: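 Differentiated HepaRG cells, ~100,000/well, were exposed for 48 h in serum-free induction medium with 0.5% DMSO to 8-point half-log series topping at 100 uM, in duplicate. mRNA measured by Fluidigm TaqMan qRT-PCR, normalized to ACTB, GAPDH and POLR2A.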

[3] = read-out: X-box binding protein 1 (XBP1), XBP1 (gene 7494); test: LTEA_HepaRG_XBP1: Life Technologies and Expression Analysis (LTEA) Assay for X-box binding protein 1 (XBP1) using HepaRG (AID 2283540; active means hit-call score of the fitted dose curve at least 0.9, where 1 is the maximum; inactive means score below 0.9); conditions: mRNA level, 48 h; actives raise or lower the signal
Outline: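 Differentiated human HepaRG cells in serum-free induction medium exposed 48 h in duplicate to eight half-log concentrations up to 100 uM in 0.5% DMSO. XBP1 mRNA measured by Fluidigm TaqMan qRT-PCR, normalized to ACTB, GAPDH, POLR2A; bidirectional fitting against DMSO.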

[4] = LTEA_HepaRG_LDH_cytotoxicity: Cytotoxicity Assessment in the Life Technologies and Expression Analysis (LTEA) Assay (AID 2283563)
Outline: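 Differentiated HepaRG cells in serum-free induction medium, exposed 48 h in duplicate to 8 half-log concentrations up to 100 uM in 0.5% DMSO. Cytotoxicity from LDH measured in spent medium, fit relative to DMSO.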

[5] = ATG_XTT_Cytotoxicity: Cytotoxicity Assessment in the Attagene TRANS-FACTORIAL HepG2 Assay (AID 2283584);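 on AC50: XTT signal for cell number as viability in transfected HepG2 cells; cells exposed to compound for 24 h before reading; active means loss of viability signal versus DMSO baseline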
Outline: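 HepG2 cells transiently transfected with GAL4-UAS multiple reporter units, dosed 24 h; cytotoxicity read by XTT as loss of signal versus DMSO baseline.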

[6] = Tanguay_ZF_120hpf_MORT_legacy: (Legacy) Oregon State University Tanguay Lab 120 Hour Post-fertilization zebrafish Assay for Mortality (AID 2283633);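 on AC50: fitted as increase in binary mortality versus DMSO negative control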
Outline: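 Dechorionated Tropical 5D wild-type zebrafish embryos, one per well from 6 hpf, static exposure in 0.64% DMSO at 28C until 120 hpf. Mortality scored as binary by brightfield microscopy at 24 and 120 hpf.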

[7] = Tanguay_ZF_120hpf_YSE_legacy: (Legacy) Oregon State University Tanguay Lab 120 Hour Post-fertilization zebrafish Assay for Yolk Sac Edema (AID 2283634)
Outline: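 Dechorionated Tropical 5D wild-type zebrafish embryos were exposed statically, one per well, from 6 to 120 hpf at 28C in 0.64% DMSO. Yolk sac edema was scored present/absent by brightfield at 120 hpf, and dead embryos were excluded.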

[8] = Tanguay_ZF_120hpf_EYE_legacy: (Legacy) Oregon State University Tanguay Lab 120 Hour Post-fertilization zebrafish Assay for Eye Malformation (AID 2283636);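 further: binary presence or absence of eye malformation scored by brightfield in 120 hpf larvae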
Outline: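 Static waterborne exposure of dechorionated zebrafish embryos (strain Tropical 5D), 6 to 120 hpf, sealed plates at 28C, 0.64% DMSO vehicle. Eye malformation is scored as a binary endpoint, with gain of signal analysed relative to DMSO.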

[9] = Tanguay_ZF_120hpf_SNOU_legacy: (Legacy) Oregon State University Tanguay Lab 120 Hour Post-fertilization zebrafish Assay for Snout Malformation (AID 2283637)
Outline: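 Dechorionated zebrafish, individually housed from 6 hpf in covered, sealed wells at 28C with 0.64% DMSO vehicle, were examined at 120 hpf for snout malformation. Responses were binary and analysed positive-direction relative to DMSO.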

[10] = read-out: Cellular tumor antigen p53 (Homo sapiens) (UniProt P04637); test: LTEA_HepaRG_TP53: Life Technologies and Expression Analysis (LTEA) Assay for Tumor Protein P53 (TP53) using HepaRG (AID 2283537; active means hit-call score of the fitted dose curve at least 0.9, where 1 is the maximum; inactive means score below 0.9); conditions: mRNA level, 48 h; actives raise or lower the signal
Outline: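 TP53 transcript measured by qRT-PCR, normalized to three housekeeping genes, after 48 h treatment of human HepaRG cultures with chemicals from 100 uM downward in half-log steps (0.5% DMSO vehicle, serum-free induction medium). Up- or down-regulation fitted against DMSO.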

[11] = TOX21_p53_BLA_p2_viability: Viability Assessment in the Tox21 HCT-116 p53 Agonism Beta-lactamase Assay, Phase 2 (AID 2283591);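 further: actives lower the ATP signal meaning cytotoxicity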
Outline: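 HCT-116 p53-bla cells (4000/well) rested 5 h at 37C, then received compounds in DMSO (217-fold dilution) for 16 h at 37C, 5% CO2. After the CCF4 read, CellTiter-Glo was added; ATP luminescence was read after 30 min at room temperature.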

[12] = molecular target: Cellular tumor antigen p53 (Homo sapiens) (UniProt P04637); test: TOX21_p53_BLA_p2_ratio: Tox21 HCT-116 p53 Agonism Beta-lactamase Assay, Ratio, Phase 2 (AID 2283592)
Outline: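 First, HCT116 reporter cells settle for 5 h at 37C. Next, DMSO compound solutions are pinned in (217-fold dilution) and left 16 h. Finally, CCF4-AM substrate is loaded 2 h at room temperature and the 460/530 nm ratio read.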

[13] = molecular target: Cellular tumor antigen p53 (Homo sapiens) (UniProt P04637); test: TOX21_p53_BLA_p3_ratio: Tox21 HCT-116 p53 Agonism Beta-lactamase Assay, Ratio, Phase 3 (AID 2283596)
Outline: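 Cells were seeded at 4000/well, rested 5 h at 37C, then dosed with DMSO compound solutions (217-fold dilution) for 16 h. CCF4-AM substrate was loaded for 2 h at room temperature, and the 460/530 nm emission ratio was fitted for gain of signal versus DMSO.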

[14] = molecular target: Cellular tumor antigen p53 (Homo sapiens) (UniProt P04637); test: TOX21_p53_BLA_p4_ratio: Tox21 HCT-116 p53 Agonism Beta-lactamase Assay, Ratio, Phase 4 (AID 2283601)
Outline: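 HCT116 cells carrying an inducible beta-lactamase reporter were plated at 4000 cells/well, rested 5 h, then exposed to compounds in DMSO (217-fold dilution) for 16 h at 37C. CCF4-AM substrate was loaded 2 h at room temperature; 460/530 nm emission ratio scored gain-of-signal versus DMSO.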

[15] = Tanguay_ZF_120hpf_AXIS_legacy: (Legacy) Oregon State University Tanguay Lab 120 Hour Post-fertilization zebrafish Assay for Body Axis Malformation (AID 2283635)
Outline: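 Dechorionated wild-type Tropical 5D zebrafish embryos, one per well, statically exposed from 6 hpf to 120 hpf at 28C in 0.64% DMSO final. Body axis malformation scored present/absent by brightfield microscopy at 120 hpf; dead embryos excluded.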

[16] = TOX21_p53_BLA_p4_viability: Viability Assessment in the Tox21 HCT-116 p53 Agonism Beta-lactamase Assay, Phase 4 (AID 2283597);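 further: hits lower the luminescence signal meaning cytotoxicity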
Outline: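 4000 HCT116 cells per well; 5 h attachment; compounds from DMSO, 217-fold dilution; 16 h at 37C. Then CCF4-AM, 2 h RT, followed by CellTiter-Glo, 30 min RT, luminescence. Decrease = cytotoxicity.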

[17] = TOX21_p53_BLA_p5_viability: Viability Assessment in the Tox21 HCT-116 p53 Agonism Beta-lactamase Assay, Phase 5 (AID 2283600)
Outline: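 Decreased CellTiter-Glo luminescence denotes lost viability. Exposure: 16 h at 37C, 5% CO2, with compounds from DMSO stocks diluted 217-fold in wells of 4000 cells.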

Measured: AC50

Cellular tumor antigen p53 (Homo sapiens), sequence (P04637 whole entry, looked up): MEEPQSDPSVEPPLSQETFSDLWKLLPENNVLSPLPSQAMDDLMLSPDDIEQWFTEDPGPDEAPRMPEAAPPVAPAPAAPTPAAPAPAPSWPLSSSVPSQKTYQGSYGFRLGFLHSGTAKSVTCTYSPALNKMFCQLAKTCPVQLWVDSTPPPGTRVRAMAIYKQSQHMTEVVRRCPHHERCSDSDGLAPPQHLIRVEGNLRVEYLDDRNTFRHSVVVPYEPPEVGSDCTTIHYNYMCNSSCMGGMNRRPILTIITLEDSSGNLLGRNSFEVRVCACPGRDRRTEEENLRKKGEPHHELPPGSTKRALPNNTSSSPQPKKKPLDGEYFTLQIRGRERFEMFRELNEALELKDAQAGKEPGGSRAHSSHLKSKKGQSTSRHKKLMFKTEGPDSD

C/C=C/c1ccc(OC)cc1
inactive: [1] | [2] | [3] | [4] | [5] | [6] | [7] | [8] | [9]

CCCCc1nc2cccnc2n1Cc1ccc(-c2ccccc2-c2nnn[nH]2)cc1
inactive: [10] | [2] | [3] | [5] | [11] | [12] | [13] | [14] | [6] | [7] | [15] | [8] | [9]
active: [1] 18.8 µM

Cc1cc(SC2=C(O)C[C@@](CCc3ccc(N)cc3)(C(C)C)OC2=O)c(C(C)(C)C)cc1CO
active: [1] 1.38 µM
inactive: [10] | [2] | [3] | [11] | [12] | [13] | [16] | [17] | [6] | [7] | [15] | [8] | [9]

CCN(CC)CCOc1ccc(C(=C(Cl)c2ccccc2)c2ccccc2)cc1
active: [1] 80.1 µM | [2] 56.6 µM | [5] 28 µM [middle of 5 runs] | [6] 26.9 µM
inactive: [3] | [7] | [15] | [8]
